Screens from PubChem.
Shown are actives, neighbours in structure and some others; about 13% of the full set was active somewhere.
Pf growth 96h = P. falciparum growth inhibition at 96 hour, primary screen for plastid delayed-death inhibitors. 320,000 tested, 6.9% active. P. falciparum luciferase reporter growth, 96 h. Potency, µM (titrated, usually from 28.7 µM), for the others: at the highest dose activity change, negative = inhibition, hits mostly inhibitors; note: potency is the fitted concentration of half-maximal effect
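Compounds incubated with erythrocytes infected by luciferase-expressing P. falciparum (2% hematocrit, 0.05% parasitemia final) for 96 hours, 37 C in 5% CO2. Growth inhibition scored as decreased luciferase luminescence.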
HCMV inh = human cytomegalovirus inhibition | HFF cells, HCMV-luciferase reporter, 72 h; active compounds read low | activity change, negative = inhibition, % at 57.5 µM | 410,000 tested, 4.5% active; in the data active = activity change below about -60%; inconclusive = no clear call, values can overlap the other calls; inactive = above about -39%
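Inhibition of viral replication was scored as loss of reporter luminescence in HFFs infected with HCMV-luciferase (MOI 1 PFU/cell) for 72 h; compounds tested at 2 doses, normalized to buffer and Salinomycin controls.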
HCV inh = HCV inhibition. Huh7.5.1 HCVcc-Cre infection, luciferase reporter, 44 h. Potency, µM (highest dose often 41.8 µM), inactives show at the highest dose activity change, negative = inhibition, hits mostly inhibitors. 340,000 tested, 3.4% active. AID 651820; note: potency is the fitted concentration of half-maximal effect
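HCVcc-Cre virus at an moi near 0.5 was added right after compound to cells cultured 4 h from seeding (1,000 cells/well). Luciferase activity was determined 44 h later, 15 min after substrate addition at RT.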
Pf growth 48h = P. falciparum growth inhibition at 48 hours (one generation); P. falciparum luciferase growth in erythrocytes, 48 h; Potency, µM (doses to about 28.7 µM), for inactives: at the top dose activity change, negative = inhibition, usual class: inhibitors; 310,000 tested, 5.9% active; AID 504832; note: potency is the fitted concentration of half-maximal effect
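Cell-based growth assay: transgenic P. falciparum expressing firefly luciferase, cultured in red cells within RPMI 1640 containing 0.5% w/v Albumax, 24 mM bicarbonate and gentamycin. A drop in luciferase activity indicates inhibition.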
* = called active by the depositor; ? = inconclusive; . = no result given. Unless noted, calls come from the whole dose curve; as a rule, active = well fitted inhibition curve with a large enough effect; inconclusive = small, poorly fitted or top-dose-only effect, or another doubt; inactive = no such curve, though single readings can be large or run the other way. % is set by controls: 0 for no effect and ±100 for the full control effect.

SMILES | Pf growth 96h | HCMV inh | HCV inh | Pf growth 48h
c1cncc(-c2nc(NCCCN3CCOCC3)c3c4c(sc3n2)CCC4)c1 | ? | 0.0 | ? | 11.7µM*
CCN1CCN(C(c2ccccn2)c2c(NC(=O)c3ccccc3)sc(C)c2C)CC1 (stereo not drawn) | 13.1µM* | -31.6 | ? | ?
O=C1C=C(c2cccc(CO)c2)C[C@@H](c2ccc(F)cc2)C1 | 2.08µM* | -4.4 | -14.1% | 2.33µM*
COc1ccc(/C=N/NC(=O)c2ccc3c(c2)OCCO3)cc1[N+](=O)[O-] | ? | -21.6 | -8.2% | -2.6%
O=C1CCN(CCc2ccccc2)CCN1[C@H](CSc1ccc(Br)cc1)Cc1ccccc1 | 8.28µM* | 28.4 | -17.1% | 13.1µM*
Cc1ccc(C(=O)Nc2ccncc2)cc1S(=O)(=O)N1CCOCC1 | ? | 2.2 | -5.7% | -27.4%
CCN(CC)CC#CC(OC)(c1ccccc1)c1ccccc1 | ? | -63.1* | 13.1% | ?
O=S(=O)(NCCc1csc2nc(-c3ccc(F)cc3)nn12)c1ccc(Oc2ccccc2)cc1 | . | 8.3 | . | .
CC(=O)Nc1ccc(NC(=O)c2cnn(-c3ccccc3)c2C2CCN(C(=O)OC(C)(C)C)CC2)cc1 | . | 7.5 | . | .
C[N+](C)(C)c1ccc(/C=N/Nc2nc(Cl)c(C#N)c(Cl)c2Cl)cc1 | ? | -34.6 | 30.7% | 2.08µM*
Cc1cc2ncn(S(=O)(=O)N3CCCCC3)c2cc1C | . | 35.1 | -1.6% | -10.3%
CSc1nc2ccccc2n1CC(=O)N1CCCCC1 | 29.1% | -10.0 | 8.8% | 24.8%
Cc1cccc(CN2CCC(C(=O)Nc3cccc(-c4cccc(F)c4)c3)CC2)n1 | ? | -33.5 | 7.94µM* | 0.0%
COC(=O)c1c(NC(=O)/C(C#N)=C/c2ccc(OC)cc2)sc2c1CCC2 | . | -11.6 | . | .
CCCCOCC(O)Cn1c(C)nc2ccccc21 (stereo not drawn) | 31.9% | 14.3 | 4.6% | 14.1%
CCn1ncc(CN2CCN(Cc3cccc(OC)c3)C(CCO)C2)c1C (stereo not drawn) | 7.38µM* | ? | -0.2% | 0.1%
COc1ccc(NS(=O)(=O)c2cccc(C(=O)NC3CCN(Cc4ccccc4)CC3)c2)cc1 | ? | -65.4* | ? | 10.1%
Cc1ccc(NC(=O)C2CCCN(S(=O)(=O)c3cnc[nH]3)C2)cc1C (stereo not drawn) | ? | 21.6 | 10.9% | -0.6%
COc1cc(OC)cc(C(=O)N(Cc2cc3cc(C)ccc3[nH]c2=O)C(C)C)c1 | ? | -19.4 | -26.0% | ?
Cc1ccsc1/C=N/Nc1ccc(F)cc1F | ? | 33.7 | 13.3% | ?
COc1ccc(NS(=O)(=O)c2ccc(C)c(NC(=O)NC3CCCCC3)c2)cc1 | ? | -33.3 | ? | -17.0%
COc1ccc(C(=O)c2c[nH]c(C(=O)NCCCn3ccnc3)c2)cc1 | ? | -15.3 | -3.4% | ?
C[C@@H]1CN([C@@H](C)CO)C(=O)CCCn2cc(nn2)CO[C@H]1CN(C)C(=O)CCC(F)(F)F | . | 5.0 | . | .
COCCN(CC(=O)Nc1ccccc1C(F)(F)F)C(=O)/C=C/c1ccc2ccccc2n1 | 14.7µM* | 6.2 | -10.0% | ?
COc1ccc(C2(c3ccc(O)cc3O)CC(c3ccccc3Cl)NC(=S)N2)cc1 (stereo not drawn) | -0.8% | -13.5 | -5.8% | 11.7µM*
SMILES | Pf growth 96h | HCMV inh | HCV inh | Pf growth 48h
Cc1ccccc1NC(=O)Nc1ccc2nc(N3CCN(C)CC3)cc(C)c2c1 | . | -21.7 | . | .
Cc1ccc(-c2nnn3c2nc(NCc2ccc4c(c2)OCO4)c2ccccc23)cc1 | . | 49.8 | . | .
COc1cccc2cc(C(C)=O)c(=O)oc12 | 13.5% | 37.0 | 20.2% | 14.3%
Cc1ccc(-c2csc(NC(=O)c3ccc4c(=O)n5c(nc4c3)CCCCC5)n2)cc1 | ? | -66.4* | ? | ?
CCCCCC(=O)Nc1nc(C)c(-c2csc(Nc3cc(Cl)ccc3C)n2)s1 | ? | 116.7 | -0.9% | ?
COc1ccc(NC(=O)c2c(OC)cccc2OC)c(OC)c1 | ? | -18.4 | ? | 4.65µM*
CCOc1ccc(NC(=O)Cn2cc(C(=O)C3CC3)c3ccccc32)cc1 | 5.86µM* | -15.2 | 3.6% | 18.6%
CCN(CC)C(=O)Oc1cc(COC)nc(-c2ccccc2)n1 | ? | 0.3 | 10.2% | 10.4µM*
CCOc1ccc(CCNC(=O)c2[nH]c3cc(OC)ccc3c2Sc2ccccc2)cc1OCC | . | -8.3 | . | .
Cc1ccc(CNC(=O)c2cc(Sc3ccc(F)cc3F)nc3ccccc23)cc1 | . | -66.2* | . | .
O=S1(=O)CC(N2CCCC2)CN1Cc1cn(Cc2cccc(Cl)c2)nn1 (stereo not drawn) | . | -1.1 | . | .
Cc1ccccc1CN1CCC(n2nccc2NC(=O)CCOc2ccccc2)CC1 | 4.15µM* | 0.0 | -5.0% | ?
N#C/C(=C\c1c(N(Cc2ccccc2)Cc2ccccc2)nc2ccccn2c1=O)C(N)=O | ? | -14.2 | 3.0% | 4.65µM*
Cc1cccn2c(CNCCCn3ncc4ccccc43)c(C(=O)N3CCCCC3)nc12 | 14.7µM* | 10.0 | -8.7% | ?
CCc1ccc(S(=O)(=O)Nc2c(C)nn(C)c2C)cc1 | 6.8% | -69.1* | 12.6µM* | .
CCOC(=O)c1noc2ncnc(Nc3ccc(C)c(F)c3)c12 | . | 12.4 | . | .
CCOC(=O)c1nnn(-c2nonc2N)c1-c1ccc(C)cc1 | 48.1% | -25.4 | 10.8% | 14.7µM*
CO/N=C(\C(=O)N[C@@H]1C(=O)N2C(C(=O)O)=C(COC(C)=O)CS[C@@H]12)c1csc(N)n1 | 0.2% | . | . | 1.2%
CCc1c(C)sc2c1CCN(Cc1cccc(F)c1)C2c1ccccc1 (stereo not drawn) | . | -78.0* | . | .
